Each structure is given as a SMILES string. Out of some 190,000 compounds screened, about 4,100 (2.2%) were called active. The entries come from a sample that favours actives as a whole. Values without a mark were called inactive.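 The calls were made as follows: active = thallium flux slope and its plate-corrected score both differing from the plate sample mean at a set confidence after two filtering rounds, in either direction; inactive = the rest.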

For the test, the target named is Solute carrier family 12 member 5 (Homo sapiens) (UniProt Q9H2X9). In words: modulation of human KCC2 ion transport – cell-based, HEK293 KCC2, FluoZin-2 fluorescence, MLSMR, primary screen (AID 1456).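 Also: slope of fluorescence scaled to starting intensity during 10 to 20 s after thallium.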 The following applies: KCC2 cells, thallium flux FluoZin-2 fluorescence; at 10 µM.
Solute carrier family 12 member 5 (Homo sapiens), sequence (Q9H2X9 whole entry, looked up): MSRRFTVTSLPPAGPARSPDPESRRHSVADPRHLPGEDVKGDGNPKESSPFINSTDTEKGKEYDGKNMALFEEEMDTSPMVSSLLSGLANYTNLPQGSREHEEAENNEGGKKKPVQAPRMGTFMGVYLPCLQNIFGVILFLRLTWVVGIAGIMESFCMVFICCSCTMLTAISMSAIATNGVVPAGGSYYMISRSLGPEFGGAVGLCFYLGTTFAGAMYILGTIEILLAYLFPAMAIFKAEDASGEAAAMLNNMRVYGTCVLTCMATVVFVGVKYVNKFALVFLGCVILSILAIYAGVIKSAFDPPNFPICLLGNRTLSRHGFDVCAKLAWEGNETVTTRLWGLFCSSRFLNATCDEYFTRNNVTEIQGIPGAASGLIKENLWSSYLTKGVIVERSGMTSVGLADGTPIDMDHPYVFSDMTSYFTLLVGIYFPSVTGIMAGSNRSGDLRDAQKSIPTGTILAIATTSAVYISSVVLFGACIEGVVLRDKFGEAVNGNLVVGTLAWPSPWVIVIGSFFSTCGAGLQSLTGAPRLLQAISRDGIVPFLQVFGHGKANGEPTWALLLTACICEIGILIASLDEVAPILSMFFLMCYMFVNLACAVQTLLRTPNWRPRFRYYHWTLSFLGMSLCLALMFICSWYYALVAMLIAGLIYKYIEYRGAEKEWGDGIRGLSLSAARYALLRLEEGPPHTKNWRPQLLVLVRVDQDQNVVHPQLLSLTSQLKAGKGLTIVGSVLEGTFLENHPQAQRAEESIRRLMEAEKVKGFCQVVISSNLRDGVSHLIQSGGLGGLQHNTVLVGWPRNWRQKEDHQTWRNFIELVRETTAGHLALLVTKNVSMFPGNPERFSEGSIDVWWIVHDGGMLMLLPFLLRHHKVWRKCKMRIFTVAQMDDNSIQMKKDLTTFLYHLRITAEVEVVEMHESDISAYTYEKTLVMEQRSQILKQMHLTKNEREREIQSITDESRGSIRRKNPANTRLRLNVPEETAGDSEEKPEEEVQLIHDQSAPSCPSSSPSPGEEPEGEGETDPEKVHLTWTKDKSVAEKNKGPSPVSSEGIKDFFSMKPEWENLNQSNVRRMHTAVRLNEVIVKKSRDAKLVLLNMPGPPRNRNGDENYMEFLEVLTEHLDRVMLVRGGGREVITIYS
`Cc1ccc(/C=N/NC(=S)NC2CCCCC2)o1`: the B-score of Tl+ flux slope (higher = more flux/activation; lower = inhibition) is 13.3 (active).

As to `Cc1cc(C)nc(SCC(=O)N(C)C)n1`, the B-score of Tl+ flux slope (higher = more flux/activation; lower = inhibition) is -0.609.

On to `CCN1CCN(CC(=O)c2cc(OC)c(OC)c(OC)c2)CC1`, for which the B-score of Tl+ flux slope (higher = more flux/activation; lower = inhibition) is 0.89.

On to `Cc1ccc(Cl)c(OCC(=O)NN2CCN(C)CC2)c1`, for which the B-score of Tl+ flux slope (higher = more flux/activation; lower = inhibition) is 0.242.

For the compound `C/C=N/N(c1ccccc1)c1ccccc1`, the B-score of Tl+ flux slope (higher = more flux/activation; lower = inhibition) is 0.121.

With `CC(=O)c1sc(NC(=O)c2ccc(C)cc2)nc1C`, the B-score of Tl+ flux slope (higher = more flux/activation; lower = inhibition) is 0.0252.

Take `O=S(=O)(NCCc1csc(-c2ccccc2)n1)c1cccnc1`: the B-score of Tl+ flux slope (higher = more flux/activation; lower = inhibition) was -0.711.

As for `COc1ccc([N+](=O)[O-])cc1NC(=O)COC(=O)/C=C/c1ccco1`, the B-score of Tl+ flux slope (higher = more flux/activation; lower = inhibition) is -3.66 (active).

As for `Cc1ccc(COc2ccc(C(=O)NN)cc2)cc1`, the B-score of Tl+ flux slope (higher = more flux/activation; lower = inhibition) is -0.198.

`COc1ccc(C2/C=C\CN(S(=O)(=O)c3cccs3)CC(=O)N2Cc2ccc(F)cc2)cc1` (stereo not drawn): the B-score of Tl+ flux slope (higher = more flux/activation; lower = inhibition) is -3.16 (active).

For `CCOC(=O)CSc1nc(C)c(Oc2ccc(Cl)cc2Cl)c(=O)[nH]1`, the B-score of Tl+ flux slope (higher = more flux/activation; lower = inhibition) was -0.98.

As for `Cc1ccc(-c2nc(SCC(=O)Nc3ccccc3OC(F)F)c3c(C)c(C(=O)O)sc3n2)cc1`, the B-score of Tl+ flux slope (higher = more flux/activation; lower = inhibition) is -0.62.

As for `O=C(CNCc1cccs1)Nc1cc(S(=O)(=O)N2CCCC2)ccc1Cl`, the B-score of Tl+ flux slope (higher = more flux/activation; lower = inhibition) was -3.68 (active).

In the case of `O=c1[nH]n(-c2cccc(Cl)c2)c2ncccc12`, the B-score of Tl+ flux slope (higher = more flux/activation; lower = inhibition) was 0.268.

As for `COc1ccc(NC(=O)C(C)SCc2ccccc2)cc1` (stereo not drawn), the B-score of Tl+ flux slope (higher = more flux/activation; lower = inhibition) was -0.536.

On to `COc1ccc(CNC(=O)CCC(=O)Nc2nnc(C(C)C)s2)cc1`, for which the B-score of Tl+ flux slope (higher = more flux/activation; lower = inhibition) is 0.0451.

Regarding `CC1=NNC(=O)C1CCC(=O)N/N=C(\C)c1ccc(Cl)cc1` (stereo not drawn), the B-score of Tl+ flux slope (higher = more flux/activation; lower = inhibition) was -0.012.

Consider `O=S(=O)(c1cccc(S(=O)(=O)N2CCC(n3nnc4ccccc43)CC2)c1)N1CCCCC1`, for which the B-score of Tl+ flux slope (higher = more flux/activation; lower = inhibition) is -6.25 (active).

Turning to `COc1ccc(CN2CCNC(=O)C2CC(=O)N(C)Cc2ccccn2)cc1OC` (stereo not drawn), the B-score of Tl+ flux slope (higher = more flux/activation; lower = inhibition) was -0.00917.

For `COc1ccc(Cl)cc1NC(=O)CN(C)C(=O)CNC(=O)C12CC3CC(CC(C3)C1)C2`, the B-score of Tl+ flux slope (higher = more flux/activation; lower = inhibition) is 0.0604.

Regarding `CCOc1ccc(NC(=O)C2CCCN(C(=O)Nc3ccccc3)C2)cc1` (stereo not drawn), the B-score of Tl+ flux slope (higher = more flux/activation; lower = inhibition) is -0.0798.

Take `[O-][N+]12CCCCC1CCCC2CO` (stereo not drawn): the B-score of Tl+ flux slope (higher = more flux/activation; lower = inhibition) was -0.0478.

Regarding `O=C(Nc1ccc(N2CCN(C(=O)c3ccccc3)CC2)c(Cl)c1)c1cccnc1`, the B-score of Tl+ flux slope (higher = more flux/activation; lower = inhibition) was 1.08.

For `S=C(NCc1ccc2c(c1)OCO2)NCc1ccco1`, the B-score of Tl+ flux slope (higher = more flux/activation; lower = inhibition) was -0.178.

For the compound `CC(=O)c1c(C)[nH]c(=S)c(C#N)c1-c1ccc(F)cc1`, the B-score of Tl+ flux slope (higher = more flux/activation; lower = inhibition) was 0.0246.

As to `Cc1cccc(-n2cnc(C(=O)NNC(=S)Nc3ccccc3)c2)n1`, the B-score of Tl+ flux slope (higher = more flux/activation; lower = inhibition) was -1.44.

Consider `O=C(CN1CCN(C/C=C/c2ccccc2)CC1)Nc1ccc(F)cc1F`, for which the B-score of Tl+ flux slope (higher = more flux/activation; lower = inhibition) was 0.952.

Turning to `O=C(Nc1ccc([N+](=O)[O-])cc1)C1CC12CCC2` (stereo not drawn), the B-score of Tl+ flux slope (higher = more flux/activation; lower = inhibition) is -0.552.

Turning to `Cc1ccc(-c2nc(C#N)c(NCCCn3ccnc3)o2)cc1`, the B-score of Tl+ flux slope (higher = more flux/activation; lower = inhibition) is -0.3.

As for `O=C(NC1(C(F)(F)F)NC(=O)N(C2CCCCC2)C1=O)c1ccco1` (stereo not drawn), the B-score of Tl+ flux slope (higher = more flux/activation; lower = inhibition) was 0.89.

In the case of `COc1ccc(Oc2c(Cl)cnn(-c3ccccc3)c2=O)cc1`, the B-score of Tl+ flux slope (higher = more flux/activation; lower = inhibition) is -3.99 (active).

For the compound `Cc1cccc(OCCC(=O)Nc2cc(S(=O)(=O)N3CCCCC3)ccc2N2CCOCC2)c1`, the B-score of Tl+ flux slope (higher = more flux/activation; lower = inhibition) is 0.115.

Regarding `CCc1cc(-c2n[nH]c(=S)n2CC(C)C)cs1`, the B-score of Tl+ flux slope (higher = more flux/activation; lower = inhibition) was 8.35 (active).

As to `CCOC(=O)N1CCN(CC(=O)Nc2cc(C)nn2-c2nc3ccccc3s2)CC1`, the B-score of Tl+ flux slope (higher = more flux/activation; lower = inhibition) was -0.634.

In the case of `COc1ccc(NCc2nnc(SCc3ccccc3)n2-c2ccc(OC)cc2)cc1`, the B-score of Tl+ flux slope (higher = more flux/activation; lower = inhibition) is -2.95.

On to `CCn1c(SCc2ccccc2)nc2c(c1=O)SCC2`, for which the B-score of Tl+ flux slope (higher = more flux/activation; lower = inhibition) is -2.99 (active).

Turning to `Nc1cccc(S(=O)(=O)Nc2ccc(SC(F)F)cc2)c1`, the B-score of Tl+ flux slope (higher = more flux/activation; lower = inhibition) was -0.199.

As for `COc1ccc(C(=O)NC2(C(F)(F)F)NC(=O)N(CCCc3ccccc3)C2=O)c(OC)c1OC` (stereo not drawn), the B-score of Tl+ flux slope (higher = more flux/activation; lower = inhibition) is -3.82 (active).

For the compound `Cc1ccccc1Nc1c(-c2ccccc2)nc2ncccn12`, the B-score of Tl+ flux slope (higher = more flux/activation; lower = inhibition) was -0.0089.

Take `O=C(Cn1nnc(-c2ccccc2)n1)NCc1ccc2c(c1)OCO2`: the B-score of Tl+ flux slope (higher = more flux/activation; lower = inhibition) was -1.86.

For `O=C(CCCn1c(=O)[nH]c2cc(Cl)ccc2c1=O)NCCN1CCN(c2ccccc2)CC1`, the B-score of Tl+ flux slope (higher = more flux/activation; lower = inhibition) is -1.09.

In the case of `CCN(CC(=O)Nc1ccc(S(=O)(=O)N2CCCC2)cc1)CC(=O)Nc1cccc(OC)c1`, the B-score of Tl+ flux slope (higher = more flux/activation; lower = inhibition) is -0.0112.

With `CC1CCN(c2c(NCc3ccc(C(=O)NCc4ccccc4)cc3)c(=O)c2=O)CC1`, the B-score of Tl+ flux slope (higher = more flux/activation; lower = inhibition) was -1.1.

Turning to `CS(=O)(=O)N(CC(=O)Nc1ccc(Cl)c(Cl)c1)C1CCCCC1`, the B-score of Tl+ flux slope (higher = more flux/activation; lower = inhibition) is -0.64.

For the compound `CCC(C(=O)OCC(=O)Nc1ccc(C(=O)Nc2ccc(OC)cc2)cc1)c1ccccc1` (stereo not drawn), the B-score of Tl+ flux slope (higher = more flux/activation; lower = inhibition) was -0.012.

Turning to `CCCc1c(C(=O)O)cnn1-c1ccc(Cl)cc1`, the B-score of Tl+ flux slope (higher = more flux/activation; lower = inhibition) was -0.00741.

With `Cc1cc(C)nc(SCc2cn3c(C)cc(C)nc3n2)n1`, the B-score of Tl+ flux slope (higher = more flux/activation; lower = inhibition) is -0.647.

Turning to `Fc1cc(F)c2nc(N3CCOCC3)sc2c1`, the B-score of Tl+ flux slope (higher = more flux/activation; lower = inhibition) was -0.123.

Values taken from PubChem BioAssay AID1456 (Vanderbilt High Throughput Screening Facility, 2008).
